This is an account of results in PubChem BioAssay (NCI).

This is part of a sample that, as a whole, favours compounds with a hit. Of some 83,000 tested, about 20% had one in any assay.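 For each line, cells grew in 96-well plates with the test compound present at a single concentration for 48 hours.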 Unmarked numbers belong to inactive results. Activity calls are given as the source filed them. How the source made its calls: active means growth percent below 10; inactive means the rest.

For the experiment, the system named is HCT-15 colon. In words: NCI-60 one-dose screen, 48 h (100 = growth as untreated, 0 = no growth, -100 = all killed). As to conditions: 10 µM unless noted.
For the compound `O=c1cc(Cc2ccc([N+](=O)[O-])cc2)[nH]c(=O)[nH]1`, the growth is 96.6%.

As for `Cc1csc(NC(c2ccccc2)c2c(C)nc3ccccn23)n1` (centres undefined), the growth is 100%. Then `Cc1ccc(/C=C2\CN(C(=O)CCN3CCC(=NO)CC3)C/C(=C\c3ccc(C)cc3)C2=O)cc1`, with -27.9% (active).

For the compound `O=C1Nc2ccc3c(c2/C1=C\c1cc2c(cc1Br)OCO2)OCO3`, the growth was 22.9%.

On to `c1ccc(-c2nc(N3CCNCC3)c3nc(-c4ccccc4)oc3n2)cc1`, for which the growth is -81.3% (active). `CCN(CC)c1ccc(CNc2ccnc3ccccc23)cc1`: the growth is 58.6%. As for `CN(CCCCN(C[C@H]1Cc2ncccc2CN1)[C@H]1CCCc2cccnc21)C1CCC(F)(F)CC1`, the growth was 70.4%. Then `ClC(Cl)c1nc(-c2ccccc2)nc2cc(-c3ccccc3)nn12`, with 7.78% (active); and `O=[N+]([O-])c1ccc(OCCCOc2ccccc2)cc1`, with 99.4%; and `N#C/C(=C1C=C/C(=N/O)C(Cl)=C/1)c1ccc(Cl)cc1`, with 83%. Then `CCCCC(CC)OC(=O)C(Br)CC` (centres undefined), with 105%. On to `C=C[C@@H]1C[C@@H]2Cc3c(C)cc(C)cc3N1O2`, for which the growth is 101%. Then `C=C[C@@H]1C[C@@H]2Cc3ccccc3N1O2`, with 107%. Then `CC(=O)OC[C@]12CC[C@H]3[C@@H](C[C@H]4O[C@]45CC=CC(=O)[C@]35C)[C@]1(O)CC[C@@]2(O)[C@@](C)(O)C1CC(C)=C(C)C(=O)O1` (some centres undefined), with 0% (active); and `CO[C@H]1NC(=O)N(S(=O)(=O)c2ccc(Cl)cc2)[C@@H]1OC`, with 102%; and `COC(=O)c1cc2cc(-c3ccc(OC)cc3)cnc2[nH]1`, with 11%. Then `O=C(Nc1cccc(-n2cc(-c3ccncc3)c(-c3ccc(Cl)c(O)c3)n2)c1)Nc1cc(C(F)(F)F)cc(C(F)(F)F)c1`, with -7.23% (active). As to `C[n+]1c(/C=C/c2c(O)ccc3ccccc23)ccc2ccccc21`, the growth is 21.6%. Then `COc1ccc(-c2cn(-c3cccc(C(=O)/C=C/c4cc(OC)c(OC)c(OC)c4)c3)c(=O)[nH]2)cc1OC`, with 82.1%. Then `C=C[C@@H]1C[C@H](O)Cc2c(C)cc(C)cc2N1`, with 101%; and `O=C(O)Cc1cccc(=O)c(O)c1C(=O)O`, with 106%. Then `COc1cc(/C=C/C(=O)c2ccc(Nc3ncnc4cc(OC)c(OC)cc34)cc2)cc(OC)c1`, with 97.8%; and `COc1cc(/C=C/C(=O)c2cccc(-n3cc(-c4cc(OC)c(OC)c(OC)c4)[nH]c3=O)c2)cc(OC)c1OC`, with -4.5% (active); and `COC1=C(OC)C(=O)C(CCCCCCCCCC[P+](c2ccccc2)(c2ccccc2)c2ccccc2)=C(C)C1=O`, with -3.39% (active). On to `C=C[C@@H]1C[C@H](O)Cc2ccccc2N1`, for which the growth was 103%.

Take `CCN1C(=O)N(CC)C2C1NN=c1s/c(=C\c3cccnc3)c(=O)n12` (centres undefined): the growth is 18.9%. Turning to `O=S(=O)(CC(O)(c1ccccc1)c1ccccc1)CC(O)(c1ccccc1)c1ccccc1`, the growth is 96.4%. Then `CCN(CC)CCCC(C)Nc1c2ccc(Cl)cc2nc2cc(OC)c(OC)cc12` (centres undefined), with -22.4% (active); and `CCCCCCCCCCCC(=O)NCCC[N+](C)(C)CC(=O)[O-]`, with 100%. Then `CCOC(=O)/C(C#N)=C1/C(=O)Nc2ccccc21`, with 106%. Then `Cn1c(=O)c2[nH]c(C3CC=CCC3)nc2n(C)c1=O` (centres undefined), with 106%; and `O=[N+]([O-])c1cc(S(=O)(=O)Oc2ccccc2)ccc1Cl`, with 40.5%; and `C=C(C)[C@@H]1C[C@H](O)Cc2cc(F)ccc2N1`, with 100%. Consider `COc1ccc2c(c1)[nH]c(=O)c1c3cccc(F)c3cn21`, for which the growth is 9.78% (active). Then `CN(C)c1nc2c(N)ncnc2n1C1OC(CO)C(O)C1O` (centres undefined), with 104%; and `O=C1NN(C(=O)c2ccc(Cl)cc2)C(c2ccccc2)=N/C1=C\c1ccc(F)cc1`, with 72.4%; and `N[C@H]1CN(C(=O)c2cc3cc(Br)c(F)c(F)c3[nH]2)C[C@@H]1O`, with 102%.

As for `O=C1/C(=C/c2ccc(Cl)cc2)CN(Cc2cn(CCNc3ccnc4cc(Cl)ccc34)nn2)C/C1=C\c1ccc(Cl)cc1`, the growth was -82% (active). As for `NC(=S)N/N=C1\CCCC(C(F)(F)F)C1` (centres undefined), the growth is 90.5%.
